Assay results: PubChem BioAssay (NCI)
About 79,000 compounds went through this panel and 15% of them were active in at least one assay; those are over-represented in the sample as a whole. The source made the active and inactive calls. No stated cut-off is given here; in the data, active means growth inhibition above about 70%; inactive means the rest.

Columns and labels:
[1] = NCI Yeast Anticancer Drug Screen. Data for the rad50 strain (AID 155);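 further: 0% = growth of vehicle-only cultures of the same strain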; details: S. cerevisiae rad50 strain growth inhibition; at 50.0 µM; active compounds read high
Procedure, shortened: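 Yeast carrying a defined DNA repair defect were exposed to test compounds, and growth was compared with vehicle-treated controls to give percent inhibition.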

[2] = NCI Yeast Anticancer Drug Screen. Data for the mec2-1 strain (AID 157); details: S. cerevisiae mec2-1 strain, at 50.0 µM, active compounds read high
Procedure, shortened: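 Using mec2-1 yeast: add compound, measure growth, express inhibition versus vehicle-treated cultures.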

[3] = NCI Yeast Anticancer Drug Screen. Data for the sgs1 mgt1 strain (AID 161);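 further: 0% = growth of cultures given vehicle only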; details: S. cerevisiae sgs1 mgt1 strain, at 50.0 µM, active compounds read high
Procedure, shortened: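 Compounds are added to genetically altered yeast, and growth is compared with cultures given vehicle alone to give percent inhibition.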

[4] = NCI Yeast Anticancer Drug Screen. Data for the cln2 rad14 strain (AID 165);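 further: 0% = growth equal to vehicle treated cultures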; details: S. cerevisiae cln2 rad14 strain, at 50.0 µM, active compounds read high
Procedure, shortened: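 Yeast strain cln2 rad14, bearing defects in cell cycle control and DNA repair, serves as the test system; values reflect growth inhibition compared with vehicle.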

[5] = NCI Yeast Anticancer Drug Screen. Data for the bub3 strain (AID 167); details: S. cerevisiae bub3 mutant strain, at 50.0 µM, active compounds read high
Procedure, shortened: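 Compounds were applied to a genetically altered yeast strain carrying a cell-cycle control defect. Growth inhibition was scored against vehicle-treated controls.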

[6] = NCI Yeast Anticancer Drug Screen. Data for the mlh1 rad18 strain (AID 175); details: S. cerevisiae mlh1 rad18 strain growth inhibition; at 50.0 µM; active compounds read high
Procedure, shortened: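 Steps: expose repair-defective yeast to compound; measure growth; express inhibition against vehicle-treated controls.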

Measured: growth inhibition

Nc1nnc(-c2ccc(-c3nnc(N)o3)cc2)o1
inactive: [1] -33.6% | [2] -12.9% | [3] -8.55% | [4] -31.1% | [5] 4.05% | [6] -7.25%

COc1cc(C(=O)NC(=S)Nc2csc(-c3ccc(F)cc3)n2)cc(OC)c1OC
inactive: [1] 14.9% | [2] -12.8% | [3] 8.65% | [4] 16.9% | [5] -0.75% | [6] 11.7%

CC(=O)C1=C(O)/C(=C/c2ccccc2)NC1=O
inactive: [1] 8.05% | [2] 5.15% | [3] -6.3% | [4] -35.5% | [5] -13.2% | [6] -3.2%

O=C(O)c1ccc(Cl)c2ncccc12
inactive: [1] 5.3% | [2] 1.25% | [3] -1.3% | [4] -28.2% | [5] -9.75% | [6] 13.2%

CC(=O)n1c(=O)c2cc3c(=O)n(-c4cccc(C#N)c4)c(=O)c3cc2c1=O
inactive: [1] -25.4% | [2] -19.4% | [3] 9.65% | [4] 7.65% | [5] 4.8% | [6] -9.65%

O=C(CCl)Oc1cccc2cccnc12
inactive: [1] -8.75% | [2] 9% | [3] -1.35% | [4] -12.2% | [5] -2.45% | [6] -2.75%

Cn1c(=O)c2c(nc(NCCNc3nc4c(c(=O)n(C)c(=O)n4C)n3C)n2C)n(C)c1=O
inactive: [1] 1.85% | [2] -3.35% | [3] -46.2% | [4] -25.1% | [5] -20.8% | [6] -31.7%

CC(=O)N1N=C(c2ccc(OCC(O)CN3CCN(CC(O)COc4ccc(C5=NN(C(C)=O)C(c6ccccc6)C5)cc4)CC3)cc2)CC1c1ccccc1 (centres undefined)
inactive: [1] -30.6% | [2] -25.9% | [3] -8.85% | [4] -30.4% | [5] -25.9% | [6] -3.8%

CN(C)C=S
inactive: [1] -4.6% | [2] 1.9% | [3] -9.85% | [4] -12.6% | [5] -13.1% | [6] -4%

COC(=O)c1c(C(=O)Nc2ccc(Cl)cc2)c(C)n(NC(N)=O)c1C
inactive: [1] -6.45% | [2] 8.8% | [3] 6.9% | [4] -45.5% | [5] 1.15% | [6] 3.95%

CC(=O)OC1CCCC2CCCC21 (centres undefined)
inactive: [1] 0.2% | [2] 5.2% | [3] 1.25% | [4] -5.7% | [5] -2.35% | [6] -3.75%

CC(=O)/C(=C/N1CCNC1=S)C(=O)Nc1ccc([N+](=O)[O-])cc1
inactive: [1] -0.1% | [2] -4.5% | [3] -28.1% | [4] -33% | [5] -12.9% | [6] 5.6%

COc1cc(C2=N/C(=C\c3ccc(Cl)c(Cl)c3)C(=O)O2)cc(OC)c1OC
inactive: [1] -26.2% | [2] -14.8% | [3] 24.6% | [4] -28.7% | [5] -4.4% | [6] 3.95%

CCn1c(C)[n+](CCCOS(=O)(=O)[O-])c2ccccc21
inactive: [1] 2.6% | [2] -19.1% | [3] -14.4% | [4] 4.1% | [5] 4.6% | [6] -6.05%

CC(C)NC(=O)N(C(=O)C(F)(F)F)C(C)C
inactive: [1] -0.95% | [2] 7.45% | [3] -4.6% | [4] -41% | [5] 2.1% | [6] 7.5%

N#C/C(=C/NC(=S)N=Nc1c(O)[nH]c2ccccc12)C(N)=O
inactive: [1] -33.7% | [2] -51.7% | [3] -19.8% | [4] -6.6% | [5] -0.9% | [6] -18.9%

NC(=S)N/N=C/c1cc(=O)c2cc(Cl)ccc2o1
inactive: [1] -0.05% | [2] 11.8% | [3] 42.3% | [4] 45.8% | [5] 7.95% | [6] 55%

C=CCCCCCCCCC(=O)NC(C)C(C)(C)C (centres undefined)
inactive: [1] 29.9% | [2] 19.8% | [3] 14.7% | [4] 39% | [5] 27.3% | [6] 25.5%

Cc1cc2cccc(C)c2[nH]1
inactive: [1] -11.4% | [2] -4.75% | [3] 18.6% | [4] 0.5% | [5] 4.6% | [6] -9.2%

O=C(N/N=C/c1cccnc1)C(O)C(O)C(O)C(O)CO (centres undefined)
inactive: [1] -4.15% | [2] 8.9% | [3] 6.75% | [4] 7.6% | [5] -12.6% | [6] 11.9%

C1CCC(N=C2N(C3CCCCC3)C(=NC3CCCCC3)N2C2CCCCC2)CC1
inactive: [1] 4.7% | [2] -28.3% | [3] -7.2% | [4] -19.6% | [5] -20.6% | [6] -4.35%

CC(=O)Cc1ccco1
inactive: [1] 14.5% | [2] -3.35% | [3] -8.8% | [4] 22.5% | [5] -2.2% | [6] -10.7%

O=C(c1ccccc1)c1ccc2ccccc2c1C(=O)O
inactive: [1] -8.25% | [2] 9.6% | [3] 4.85% | [4] -69.3% | [5] -5.65% | [6] -17%

Cc1nc2cc([N+](=O)[O-])ccc2c(NCCCN(C)C)c1C
inactive: [1] 6.6% | [2] 8.35% | [3] 7.25% | [4] -1.45% | [5] -3.5% | [6] -39.6%

C=CCCCCCCCCC(=O)Nc1cc2c3c(c1)CCCN3CCC2
inactive: [1] 6.95% | [2] 8.75% | [3] 1.1% | [4] -13.8% | [5] 10.6% | [6] 20.9%

O=P1(O)Oc2ccc3ccccc3c2-c2c(ccc3ccccc23)O1
inactive: [1] -0.4% | [2] 30.3% | [3] -6.1% | [4] -16.9% | [5] 19.4% | [6] 15.7%

CC(=O)Nc1ccc2oc(=O)[nH]c(=O)c2c1
inactive: [1] 10.8% | [2] -15.1% | [3] 6.3% | [4] 9.9% | [5] -18.6% | [6] -0.55%

c1ccc2n[nH]nc2c1
inactive: [1] 19.1% | [2] -10.9% | [3] 7.3% | [4] 2.2% | [5] -4.8% | [6] 16.9%

C#CCOC(=O)[C@@H](C)c1ccc2cc(OC)ccc2c1
inactive: [1] 11.2% | [2] 4.25% | [3] 52.3% | [4] 17.4% | [5] 36.6% | [6] 43%

Nc1nc(N)c2c(n1)NCN(OCCOc1ccc(Cl)cc1Cl)C2
inactive: [1] 1.1% | [2] 3% | [3] 9.15% | [4] -26.8% | [5] -14.8% | [6] 9.8%

COC(=O)Nc1cccc(OC(=O)Nc2cccc(Cl)c2)c1
inactive: [1] 10.3% | [2] 25.2% | [3] 26.6% | [4] -2.85% | [5] 31.4% | [6] 1.4%

O=C(CC(C(=O)c1cccs1)c1ccsc1)c1ccsc1 (centres undefined)
inactive: [1] -14% | [2] -50.2% | [3] -4.4% | [4] 7.55% | [5] 25.2% | [6] -25.6%

O=C(O)CN1C(=O)c2ccccc2C1=O
inactive: [1] -8.75% | [2] -15.7% | [3] -5.5% | [4] -25.7% | [5] -27.6% | [6] -20.3%

C=CCSc1nc2ccc(NC(C)=O)cc2s1
inactive: [1] 42.8% | [2] 10.2% | [3] 7.8% | [4] 19.3% | [5] 20% | [6] 16.7%

NC(=O)C(CC(C(N)=O)C(N)=O)C(N)=O
inactive: [1] 7.5% | [2] 18.4% | [3] -8.45% | [4] -24.9% | [5] 7.7% | [6] -6.55%

CCCCCc1ccc(C)cc1OC(C)=O
inactive: [1] 14.1% | [2] -1.4% | [3] 8.85% | [4] -14.1% | [5] -2.75% | [6] 0.5%

COCCOC(=O)CCC(C)=O
inactive: [1] 20.8% | [2] 15.1% | [3] 6.45% | [4] 7.8% | [5] -4.95% | [6] 10.7%

C[C@]12C(=O)C=CCC1=CC[C@@H]1[C@@H]2[C@H]2CC3(O)C(=O)O[C@@]4(C)[C@H]5C[C@@]6(C)[C@@H]7[C@@]2(O)[C@]1(OC[C@H]6C(=O)O5)O[C@]734 (some centres undefined)
inactive: [1] 9.6% | [2] 16.3% | [3] -9.3% | [4] 1% | [5] -22.4% | [6] -55%

CC(C)OC(=O)c1ccc(NCC2=CC(=O)C=CC2=O)cc1
active: [2] 79.2% | [6] 88.2%
inactive: [1] 39.1% | [3] 63.5% | [4] 57.1% | [5] 46.1%
